The source of these data is PubChem BioAssay (NCI).

“And” between values parts separate entries of the source, which are not always exact repeats. Equal entries are not always repeated. Compounds without any hit were thinned out: in the full panel of roughly 83,000, 20% have a hit.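 Method: cells in 96-well plates; compound added at one concentration; 48 h incubation; percent growth measured; values under 10 scored active.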 Unmarked numbers belong to inactive results. The source made the active and inactive calls.

For the first test, the system named is HCT-116 colon. The test can be described thus: NCI-60 one-dose screen, 48 h (100 = growth as untreated, 0 = no growth, -100 = all killed). The following applies: 10 µM unless noted.
As for `CCOc1ccccc1NC(=O)c1cc2ccccc2cc1O`, the growth was 31.9%.
Still for that read-out and setting: under `C=C(CN1CC=CCC1)[C@@H]1CC[C@]2(COC(C)=O)CC[C@]3(C)[C@H](CC[C@@H]4[C@@]5(C)CC[C@H](O)C(C)(C)[C@@H]5CC[C@]43C)[C@@H]12` stands 93.6%.
On the same count and under the same terms, under `Cc1c(O)c(O)cc2c3c(oc12)CC(c1ccc2c(c1)OCO2)CC3=O` (stereo not given) stands 90.2%; under `O=c1c2c([nH]c3ccccc13)CCCC2`, 95.6% and 23.5%.
Still for that read-out and setting: under `Clc1ccc(/C=N\N2CCCCCC2)cc1` stands 103% and 104%; under `CCOC(=O)c1nc2c3ccccc3cnn2c1C(=O)c1ccc(OC)cc1`, 92%; under `COc1ccc(-c2nn3c(-c4cc(F)c(Cl)cc4Cl)nnc3s2)cc1`, 20.9%.
In the case of `O=C1C(=C(O)c2ccccc2)C(=O)c2ccccc21`, the growth was 102%.
On the same count and under the same terms, under `O=C(Nc1ccccc1C(=O)N/N=C(\c1ccccc1)c1ccccn1)c1ccccc1` stands 20.7%; under `COc1cc(-c2[nH]ncc2Nc2ccc(Cl)cc2)cc(OC)c1OC`, 58.4%; under `O=C([C@H]1C[C@H]1c1ccc(S(F)(F)(F)(F)F)cc1)N1CCN(c2cc(Cl)ccc2C(F)(F)F)CC1`, 60.2%.
The same measure, in the same setting: under `Clc1ccc2c(NCCN3CCN(c4ccnc(N5CCCC5)n4)CC3)ccnc2c1` stands 4.45% (active); under `Cn1c(=O)c2c(nc(Nc3cc(=O)[nH]c(=O)[nH]3)n2Cc2ccccc2)n(C)c1=O`, 94.2%; under `Cc1ccc(S(=O)(=O)OC[C@@]2(C)CC[C@]3(C)CC[C@]4(C)C(=CC[C@@H]5[C@@]6(C)CCCNC(C)(C)[C@@H]6CC[C@]54C)[C@@H]3C2)cc1`, -80.6% (active).
`Cc1nc(-n2[nH]c(=O)ccc2=O)sc1N=Nc1ccccc1`: the growth was 97.5%.
`CCCCC#Cc1c(/C=C(\CCCC)SCC)n(C)c(=O)[nH]c1=O`: the growth was 88.3%.
The same measure, in the same setting: with `O=C(CCN1CCOCC1)Nc1cccc(-n2cc(-c3ccncc3)c(-c3ccc(Cl)c(O)c3)n2)c1` the figure was 21.1%.
The same measure, in the same setting: with `CCOC(=O)c1cnn(CC(O)CC)c1NC(=O)NCc1ccccc1C(F)(F)F` (stereo not given) the figure was 78.5%.
On to `O=C(Nc1cc(C(F)(F)F)cc(C(F)(F)F)c1)c1cc(Cl)ccc1O`, for which the growth was -20.2% (active) and -28.9% (active).
Regarding `O=C(N/N=C/c1ccc(O)cc1O)c1cccc(Nc2ccnc(C(F)(F)F)c2)c1`, the growth is 12.3%.
Same read-out and setting: under `O=S(=O)(Nc1ccc(F)cc1)c1ccc(-c2cnc(C3CC3)o2)cc1` stands 18.8%.
The same measure, in the same setting: with `Nn1c(-c2ccc(Cl)cc2)nc2c(-c3ccc(Cl)cc3)nc3ccc(Cl)cc3c2c1=O` the figure was -100% (active).
For `COc1ccc2c(c1)oc1c(C)c3c(c(C)c12)C(=O)N(Nc1ccccc1)C3=O`, the growth is 96%.
Regarding `Cc1cnc(C(=O)NNc2nc3sc4c(c3c(=O)[nH]2)C(C)CCC4)cn1` (stereo not given), the growth is 22.5%.
Still for that read-out and setting: under `COC(=O)c1nc(-c2ccc(C)cc2)oc1Sc1ccc(C)cc1` stands 99.4%; under `O=C1OCC2=C1C(c1cccc(C(F)(F)F)c1)c1cc3c(cc1N2CCO)OCCO3` (stereo not given), 10.3%; under `C=C(CNCCc1ccc(O)cc1)[C@@H]1CC[C@]2(CO)CC[C@]3(C)[C@H](CC[C@@H]4[C@@]5(C)CCC(NCCc6ccc(O)cc6)C(C)(C)[C@@H]5CC[C@]43C)[C@@H]12` (stereo not given in full), -92% (active).

Another test deals with HCC-2998 colon. The description is as above. Particulars: 10 µM unless noted.
`CN1CCN(Cc2ccc(NC(=O)c3cccc(C#Cc4c(N)ncc5ccc(F)cc45)c3)cc2C(F)(F)F)CC1`: the growth was -86.8% (active).
On to `O=S(=O)(Nc1cc(Sc2cccc3cccnc23)c(O)c2ccccc12)c1ccc(F)cc1`, for which the growth was 40%.
The same measure, in the same setting: under `CCOC(=O)c1cc2c(n1Cc1cc(OC)cc(OC)c1Br)-c1nc(NC(C)=O)sc1CCC2` stands 72.7%; under `C#Cc1cc(C(=O)Nc2ccc(CN3CCN(C)CC3)c(C(F)(F)F)c2)ccc1C`, 90.2%.
Still for that read-out and setting: under `O=c1cc(N/N=C/c2ccc(F)cc2)c2cc(Cl)ccc2[nH]1` stands 85.1%; under `COc1ccc(Nc2nn3c(SCC(=O)c4ccc(C)cc4)nnc3s2)cc1`, 111%; under `Nc1ccccc1SC(CC(=O)c1ccccc1)c1ccc([N+](=O)[O-])cc1` (stereo not given), 101%.
On the same count and under the same terms, with `O=C1/C(=C/c2ccc(-c3cccc(C(F)(F)F)c3)o2)SC(=S)N1CCc1ccc(O)cc1` the figure was 107%.
With `COc1cc2c(cc1OCCCOC1=C=C=C(c3ccc4c(c3)c3cc(-c5ccc(OCCCOc6cc7c(cc6OC)C(=O)N6CCC[C@H]6C=N7)cc5)ccc3n4S(=O)(=O)c3ccc(C)cc3)C=C1)N=C[C@@H]1CCCN1C2=O`, the growth was -43.2% (active).
On the same count and under the same terms, with `CN1CCN(Cc2ccc(NC(=O)c3nc4ccc5[nH]ncc5c4c4c3CCCC4)cc2C(F)(F)F)CC1` the figure was -80.7% (active).
Take `CCOC(=O)n1cc(-c2nonc2-c2cn(C)c3ccc(OC)cc23)c2cc(F)ccc21`: the growth is 91.9%.
The same measure, in the same setting: under `CCOc1ccccc1NC(=O)c1cc2ccccc2cc1O` stands 76.3%.
On the same count and under the same terms, with `C=C(CN1CC=CCC1)[C@@H]1CC[C@]2(COC(C)=O)CC[C@]3(C)[C@H](CC[C@@H]4[C@@]5(C)CC[C@H](O)C(C)(C)[C@@H]5CC[C@]43C)[C@@H]12` the figure was 112%.
Still for that read-out and setting: with `Cc1c(O)c(O)cc2c3c(oc12)CC(c1ccc2c(c1)OCO2)CC3=O` (stereo not given) the figure was 101%; with `O=c1c2c([nH]c3ccccc13)CCCC2`, 55.5%; with `Clc1ccc(/C=N\N2CCCCCC2)cc1`, 97.4%.
Consider `CCOC(=O)c1nc2c3ccccc3cnn2c1C(=O)c1ccc(OC)cc1`, for which the growth is 99.2%.
`COc1ccc(-c2nn3c(-c4cc(F)c(Cl)cc4Cl)nnc3s2)cc1`: the growth was 42.1%.
Same read-out and setting: with `O=C1C(=C(O)c2ccccc2)C(=O)c2ccccc21` the figure was 109%; with `O=C(Nc1ccccc1C(=O)N/N=C(\c1ccccc1)c1ccccn1)c1ccccc1`, 29.7%; with `COc1cc(-c2[nH]ncc2Nc2ccc(Cl)cc2)cc(OC)c1OC`, 83.4%.
Take `O=C([C@H]1C[C@H]1c1ccc(S(F)(F)(F)(F)F)cc1)N1CCN(c2cc(Cl)ccc2C(F)(F)F)CC1`: the growth is 96.9%.
`Clc1ccc2c(NCCN3CCN(c4ccnc(N5CCCC5)n4)CC3)ccnc2c1`: the growth was 0.613% (active).
In the case of `Cn1c(=O)c2c(nc(Nc3cc(=O)[nH]c(=O)[nH]3)n2Cc2ccccc2)n(C)c1=O`, the growth was 107%.
On the same count and under the same terms, under `Cc1ccc(S(=O)(=O)OC[C@@]2(C)CC[C@]3(C)CC[C@]4(C)C(=CC[C@@H]5[C@@]6(C)CCCNC(C)(C)[C@@H]6CC[C@]54C)[C@@H]3C2)cc1` stands -92.3% (active).
As for `Cc1nc(-n2[nH]c(=O)ccc2=O)sc1N=Nc1ccccc1`, the growth was 115%.
For the molecule `CCCCC#Cc1c(/C=C(\CCCC)SCC)n(C)c(=O)[nH]c1=O`, the growth was 104%.
The same measure, in the same setting: with `O=C(CCN1CCOCC1)Nc1cccc(-n2cc(-c3ccncc3)c(-c3ccc(Cl)c(O)c3)n2)c1` the figure was 66.9%; with `CCOC(=O)c1cnn(CC(O)CC)c1NC(=O)NCc1ccccc1C(F)(F)F` (stereo not given), 100%; with `O=C(Nc1cc(C(F)(F)F)cc(C(F)(F)F)c1)c1cc(Cl)ccc1O`, -25.4% (active) and 4.04% (active).
With `O=C(N/N=C/c1ccc(O)cc1O)c1cccc(Nc2ccnc(C(F)(F)F)c2)c1`, the growth was 33.7%.
The same measure, in the same setting: with `O=S(=O)(Nc1ccc(F)cc1)c1ccc(-c2cnc(C3CC3)o2)cc1` the figure was 56.4%; with `Nn1c(-c2ccc(Cl)cc2)nc2c(-c3ccc(Cl)cc3)nc3ccc(Cl)cc3c2c1=O`, 372%.
Same read-out and setting: with `COc1ccc2c(c1)oc1c(C)c3c(c(C)c12)C(=O)N(Nc1ccccc1)C3=O` the figure was 105%; with `Cc1cnc(C(=O)NNc2nc3sc4c(c3c(=O)[nH]2)C(C)CCC4)cn1` (stereo not given), 11.1%; with `COC(=O)c1nc(-c2ccc(C)cc2)oc1Sc1ccc(C)cc1`, 110%.
The same measure, in the same setting: under `O=C1OCC2=C1C(c1cccc(C(F)(F)F)c1)c1cc3c(cc1N2CCO)OCCO3` (stereo not given) stands 8.81% (active); under `C=C(CNCCc1ccc(O)cc1)[C@@H]1CC[C@]2(CO)CC[C@]3(C)[C@H](CC[C@@H]4[C@@]5(C)CCC(NCCc6ccc(O)cc6)C(C)(C)[C@@H]5CC[C@]43C)[C@@H]12` (stereo not given in full), -91.3% (active).
